Source: PubChem BioAssay AID1347131 (National Center for Advancing Translational Sciences (NCATS), 2019)
Hit rate of the full screen: of about 410,000 compounds, about 2,000 (0.49%) were called active. About 8% were inconclusive and are not listed. Calls come from the whole dose curve; tested in HEK293 reporter line. The full list was thinned out, with actives kept by preference.

assay: qHTS Assay for Foot and Mouth Disease Virus Antivirals: Primary Screen against the MLPCN compound library; details: FMDV antiviral cell-based qHTS; series mostly up to 57.9 µM; activity, negative = inhibition: at the top concentration; note: nearly all actives have a fitted effect of over 55% in size
Potency is the fitted concentration of half-maximal effect.

SMILES | activity, negative = inhibition | Potency
C=CCn1c(SCC(=O)Nc2nc3ccccc3s2)nnc1-c1ccccc1O | – | 25.1 µM (active)
CC(C)(C)OC(=O)CNC(=O)c1[nH]cnc1C(=O)N[C@@H](CCCCNC(=O)OC(C)(C)C)C(=O)OC(C)(C)C | -33.6% (inactive) | –
CN1CCN(NC(=O)Nc2cc(Cl)cc(Cl)c2)CC1 | -36.1% (inactive) | –
COC(=O)c1ccc2nc(-c3ccc(C#N)cc3)c(Cc3ccsc3)n2c1 | -30.6% (inactive) | –
CC1C/C(=N/Nc2ccc([N+](=O)[O-])cc2[N+](=O)[O-])CC(C)(C)C1 (stereo not drawn) | -33% (inactive) | –
COc1cccc(Oc2cnc(N)nc2-c2ccc(OC)cc2O)c1 | -31.8% (inactive) | –
COc1cccc(/C=N/NC(=O)c2cc3c(OC)cccc3[nH]2)c1OC | -38.6% (inactive) | –
CCOCCCNC(=S)N1CCN(c2nc(-c3ccccc3)cs2)CC1 | -30.3% (inactive) | –
COc1ccc(NC(=O)Nc2c(O)ccc3ccccc23)cc1 | 132% (inactive) | –
CN(c1ccc(C(=O)NCc2cccnc2)cc1)S(=O)(=O)c1ccc(Cl)cc1 | -31.9% (inactive) | –
COc1ccc(NC(=O)c2[nH]c(C)c(C(C)=O)c2C)cc1 | 116% (inactive) | –
COc1cc(NC(=O)N2CCC3(CC2)Nc2ccccc2-n2cccc23)cc(OC)c1OC | -30.8% (inactive) | –
Cc1ccc(C(=O)Nc2ccc3c(c2)OCCO3)c(Cl)c1 | – | 11.2 µM (active)
CC(C)Oc1ccc(C(=O)NCC(=O)N2CCN(S(=O)(=O)/C=C/c3ccccc3)CC2)cc1 | -35.9% (inactive) | –
Cc1ccc(CN2CCc3nc(N4CCN(c5ccccc5F)CC4)ncc3C2)s1 | -43.3% (inactive) | –
Cc1ccc(-c2noc(-c3ccc(N4CCCCC4)c([N+](=O)[O-])c3)n2)cc1 | -32.2% (inactive) | –
Cc1ccc(N/C=C/C(=O)c2ccccc2)cc1C | – | 7.94 µM (active)
CN(C)c1ccc(N/C=C/C(=O)c2ccco2)cc1 | – | 8.91 µM (active)
CCOC(=O)/C=C/C(=O)Nc1ccc(S(=O)(=O)N2CCCCCC2)cc1 | -33.1% (inactive) | –
Cc1cc(O)ccc1Nc1nc(-c2cccs2)cs1 | – | 20 µM (active)
CCOC1=C2CN(S(=O)(=O)c3ccc(C)cc3)[C@H](c3ccccc3)C[C@@H]2N(S(=O)(=O)c2ccc(C)cc2)[C@H](c2cccc(C)c2)C1 | -33.1% (inactive) | –
COc1ccccc1N1CCN(c2ncnc3c2cnn3-c2ccc(C)cc2)CC1 | -32.8% (inactive) | –
O=C(Nc1cccc(N2C(=O)C3CCCCC3C2=O)c1)c1ccccc1 (stereo not drawn) | – | 14.1 µM (active)
COc1cc(OC)cc(C(=O)Nc2ccc3c(c2)CCCN3C(=O)c2cccs2)c1 | -30.8% (inactive) | –
CCOc1ccc(Nc2c3c(nc4nncn24)CCC3)cc1 | -34.4% (inactive) | –

SMILES | activity, negative = inhibition | Potency
CN1/C(=C\C(=O)CSc2nnc(N)s2)C(C)(C)c2ccccc21 | -30.2% (inactive) | –
CC(=O)NC12CC3CC(C1)CC(C(=O)Oc1ccc(N(C)S(=O)(=O)c4cc(C)ccc4C)cc1)(C3)C2 | -36.6% (inactive) | –
Cc1ccc(NC(=O)COC(=O)C2CC2C)c(S(=O)(=O)N2CCCCC2)c1 (stereo not drawn) | -31.9% (inactive) | –
Cc1nc(SCC(=O)NCCc2ccccc2)nc(C)c1C | -17.8% (inactive) | –
CCOc1ccc(/C=C2\CCc3ccccc3C2=O)cc1 | – | 20 µM (active)
CCC(=O)N1CCc2cc(S(=O)(=O)CCC(=O)N3CCN(c4ccc(C(C)=O)cc4)CC3)ccc21 | -30.2% (inactive) | –
CC(Sc1nc(C(F)(F)F)nc2ccccc12)C(=O)NC1CCCC1 (stereo not drawn) | -27.5% (inactive) | –
NC(=O)[C@@H]1CC2(CC(c3cccc(NC(=O)CC(c4ccccc4)c4ccccc4)c3)=NO2)CN1C(=O)COc1ccc(Cl)cc1 (stereo partly drawn) | -32.3% (inactive) | –
COc1cccc(/C=N/Nc2ccc(C(=O)O)cc2)c1O | -103% (inactive) | –
CCn1c(N2CCC(C)CC2)nc2c1c(=O)n(C)c(=O)n2C | -41.6% (inactive) | –
Cc1ccc(NC(=O)c2cc(-c3cccs3)nc3ccccc23)c(C)c1 | -38.9% (inactive) | –
CN(C)c1cccc(F)c1C(=O)NC(=O)Nc1ccc(Cl)cc1 | -36.3% (inactive) | –
COc1ccc(-c2cc(-c3ccccc3O)[nH]n2)cc1 | -68.9% (inactive) | –
O=C(/C=C/c1cccs1)c1cc(Cl)ccc1OC(=O)N1CCOCC1 | – | 17.8 µM (active)
CCN1CCN(C(=O)C2CCN(c3nnc(C)c4c(C)n(-c5ccc(C)cc5)nc34)CC2)CC1 | -31% (inactive) | –
N/C(=N\N=C\c1ccc2c(c1)OCO2)c1nonc1N | – | 17.8 µM (active)
Cn1c(=O)cc(SCC(=O)N2CCN(c3ccccc3)CC2)c2ccccc21 | -29% (inactive) | –
C=CCn1c(SCC(=O)Nc2cccnc2Cl)nnc1-c1ccccc1F | -44.1% (inactive) | –
CC(=O)N1CCc2c(sc3c2c(=O)n(CCc2ccccc2)c(=O)n3Cc2cccc(C)c2)C1 | -40.4% (inactive) | –
Cc1c(NC(=O)CN2CCN(c3cccc(Cl)c3)CC2)c(=O)n(-c2ccccc2)n1C | -31.9% (inactive) | –
Cc1cccc(-n2c(O)c(C=Nc3ccccc3)c3ccccc3c2=O)n1 | -31.3% (inactive) | –
N#CC1=C(N)Nc2nc3ccccc3n2C1c1ccc(F)cc1 (stereo not drawn) | -40.9% (inactive) | –
COc1ccccc1S(=O)(=O)Cc1ccc(C(=O)NCc2ccc3c(c2)OCO3)o1 | -32.7% (inactive) | –
NC(=O)c1cccn(Cc2ccc(C(F)(F)F)cc2)c1=O | -36.5% (inactive) | –
CC1Cc2ccccc2N1c1ncnc(N)c1[N+](=O)[O-] (stereo not drawn) | -21.1% (inactive) | –

SMILES | activity, negative = inhibition | Potency
O=C(Nc1ccc2nc3n(c(=O)c2c1)CCCCC3)c1cccc(C(F)(F)F)c1 | -36.3% (inactive) | –
CCOc1ccc(CCNC(=O)c2ccc3c(c2)sc2nc(-c4ccc(F)cc4)cn23)cc1OCC | -32.6% (inactive) | –
O=S(=O)(Nc1ccc2ccccc2n1)c1ccc2c(c1)CCO2 | 113% (inactive) | –
COc1ccccc1C(CNC(=O)c1ccc(-c2ccccc2Cl)o1)N1CCCC1 (stereo not drawn) | -35.2% (inactive) | –
CCCn1c(NC(=O)CCNC(=O)c2ccccc2Cl)nc2ccccc21 | -36% (inactive) | –
C=C(C)C(=O)N1CC2(CC(c3cccc(NC(=O)COc4ccc(Cl)cc4)c3)=NO2)C[C@@H]1C(N)=O (stereo partly drawn) | -30.8% (inactive) | –
Cc1ccc(CSCC(=O)N(C)CC(=O)Nc2c(Cl)cccc2Cl)cc1 | -31.7% (inactive) | –
Cc1ccc(-c2csc(Nc3ccc(S(N)(=O)=O)cc3)n2)o1 | -30.9% (inactive) | –
CCOC(=O)Cn1nc(C)c(NC(=O)COc2ccc(OC)cc2)c1C | -31.4% (inactive) | –
NC(=O)COc1ccccc1/C=C1/SC(=O)N(CC(=O)N2CCc3ccccc3C2)C1=O | -38% (inactive) | –
Cc1nn(C(C)C)c(C)c1CN1CCCC(C(=O)c2cccc(OC(C)C)c2)C1 (stereo not drawn) | -35.4% (inactive) | –
COc1ccccc1CN1C(=O)c2cccc3cccc(c23)C1=O | -31% (inactive) | –
COc1ccc(N2CCOCC2)c(NC(=O)c2cc3ccccc3o2)c1 | -30.1% (inactive) | –
N#Cc1cc2c(nc1SCC(=O)Nc1ccc(OC(F)(F)F)cc1)C1CCN2CC1 | – | 15.8 µM (active)
CCc1nnc(NC(=O)CSc2nc(-c3ccccc3)cc(-c3ccc(F)cc3)c2C#N)s1 | 135% (inactive) | –
COc1cccc(NC(=O)c2cc3ccccc3oc2=O)c1 | – | 20 µM (active)
O=C(CNc1ccc(F)cc1F)NC(=O)NCc1ccco1 | -30.5% (inactive) | –
Cc1ccc(S(=O)(=O)c2c(C)nn(C(C)(C)C)c2OC(=O)C(C)(C)C)cc1 | -33.5% (inactive) | –
COc1cccc(Nc2c3c(nc4c(-c5ccccc5)c(C)nn24)CCC3)c1 | -38.7% (inactive) | –
COc1ccc(CCCc2nnc(SCC(=O)Nc3cccc(C)c3)o2)cc1 | -33.1% (inactive) | –
CS(=O)(=O)c1ccc(C(=O)OCC(=O)NCc2cccs2)cc1[N+](=O)[O-] | – | 25.1 µM (active)
CN(C)Cc1n[nH]c(=O)c2ccccc12 | 0.231% (inactive) | –
Clc1ccc(OCc2nc(-c3ccccn3)no2)c(Br)c1 | – | 20 µM (active)
C[C@H](CO)N1C[C@H](C)[C@@H](CN(C)C(=O)NC2CCCCC2)Oc2c(NS(=O)(=O)c3cccs3)cccc2C1=O | 104% (inactive) | –
CN(C)c1ccc(/C=C/c2ccc3ccccc3n2)cc1 | -100% (inactive) | –

SMILES | activity, negative = inhibition | Potency
CCC1Sc2ccc(S(=O)(=O)CCC(=O)NCc3ccco3)cc2NC1=O (stereo not drawn) | -39.4% (inactive) | –
CN1C(=O)N(CC(=O)Nc2cccc(S(=O)(=O)N(C)c3ccccc3)c2)C(=O)C12CCCCC2 | -33.6% (inactive) | –
COc1ccc(C(=O)Nc2onc3c2CCCC3)cc1 | – | 12.6 µM (active)
Cc1cc(C)c2sc(N(CCN(C)C)C(=O)c3c(F)cccc3F)nc2c1 | -30.3% (inactive) | –
CC(C(=O)Nc1cccc(C#N)c1)n1nc(-c2ccccc2)c2c(c1=O)CCCC2 (stereo not drawn) | -30.7% (inactive) | –
COc1ccc(OC)c(S(=O)(=O)Nc2ccc(F)cc2)c1 | 125% (inactive) | –
COc1ccc(-c2noc(CCCOc3ccccc3)n2)cc1OC | -34.9% (inactive) | –
O=C(NC1CCC(=O)N(CCOc2ccccc2)CC1)OCc1ccccc1 (stereo not drawn) | -29% (inactive) | –
COc1ccc(-c2nc(NC(=O)c3c(C)noc3C)sc2C)cc1 | -38.1% (inactive) | –
Cn1c(=O)c2c(SCC(=O)N3CCN(c4ccccc4)CC3)nc(C3CC3)nc2n(C)c1=O | -43.8% (inactive) | –
CCn1c(SCC(=O)Nc2cccc(NC(C)=O)c2)nc2c([nH]c3ccccc32)c1=O | -30.1% (inactive) | –
O=C(/C=C\Nc1ccc2c(c1)OCO2)c1ccc2c(c1)OCO2 | – | 17.8 µM (active)
CCn1c(=S)sc2c(=O)n(CC(=O)Nc3cccc(Cl)c3)c(C)nc21 | -30.1% (inactive) | –
COc1ccc(C(=O)Nc2ccc(N3CCN(C(=O)c4ccccc4C)CC3)cc2)cc1 | -19.6% (inactive) | –
COc1ccc(-c2c3c(=O)n(C)c(=O)n(C)c3c3c(-c4ccccc4)nc4ccccc4n23)cc1 | -18% (inactive) | –
CCOC(=O)C1CCN(S(=O)(=O)c2cccc(C(=O)Nc3ccccc3)c2)CC1 | -33.4% (inactive) | –
Cc1onc(-c2ccccc2)c1C(=O)n1nnc2ccccc21 | -36.4% (inactive) | –
CCn1c(N2CCN(S(=O)(=O)c3ccccc3C(F)(F)F)CC2)nc2ccccc21 | -46.9% (inactive) | –
COc1ccc(C2C3C=CCC(c4cccc(-c5ccc(C)cc5)c4)C3C(=O)N2Cc2ccccc2)cc1Cl (stereo not drawn) | – | 12.6 µM (active)
CCc1nnc(NC(=O)c2nc(S(=O)(=O)Cc3ccccc3)ncc2Cl)s1 | – | 20 µM (active)
CC1=[N+](C)c2ccc3ccccc3c2C1(C)C | -33.1% (inactive) | –
CC(C)[C@@H](C(=O)N1CCN(Cc2ccc3c(c2)OCO3)CC1)n1nnc2ccccc2c1=O | -39.5% (inactive) | –
Cc1cccc(CNc2ncnc3ccc(-c4ccc5c(c4)OCCO5)cc23)c1 | -20.3% (inactive) | –
